Several values for one entry are separate records, joined by “and”; a condition that tells them apart may be missing. Equal entries are not always repeated. Hit rate of the full screen: of about 300,000 compounds, about 2,500 (0.83%) were called active.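 How the source made its calls: active means inhibition above the mean of all tested compounds plus 3 SD, set per screening campaign (cut at about 24% in these data); inactive means the rest.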 The full list was thinned out, with actives kept by preference.

For orientation: inhibition means the relative decrease from the control value, in per cent.

In the assay the test system is tRNA 2'-phosphotransferase TPT1 (Candida albicans SC5314). The assay is described as follows: Candida albicans TPT1 enzyme inhibitors, primary screen, biochemical, fluorescence polarization (AID 1962).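 Further: plate controls were DMSO alone for no effect and ferristatin control at 100 nM for full effect.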 Conditions: recombinant caTPT1, FP RNA substrate dephosphorylation; at 5 µM; hits give high values. For orientation: Fluorescence polarisation rises when a labelled molecule tumbles more slowly, as on binding a larger partner.
Take `CN(c1ccccc1)c1ccc([N+](=O)[O-])c2nonc12`: the inhibition was 14.5% (inactive).
Consider `CCCCC(=O)N/N=C/c1c(O)n(CC)c(=S)n(CC)c1=O`, for which the inhibition was 156% (active).
Take `CCCCC(=O)N/N=C/c1c(O)n(-c2ccccc2)c(=O)[nH]c1=O`: the inhibition was -0.86% (inactive).
As to `CCCCC(=O)N/N=C/c1c(O)n(CCC2=CCCCC2)c(=O)[nH]c1=O`, the inhibition was 0.99% (inactive).
Turning to `COc1ccccc1N=Nc1c(O)[nH]c(=S)[nH]c1=O`, the inhibition was 49.2% (active).
Under `CCOC(=O)c1c(C)c(C(=O)N2CCC3(CC2)OCCO3)c(C)n1CC` stands 1.34% (inactive); under `CNC(=O)Nc1ccc(C(O)(C(=O)OC)C(F)(F)F)cc1` (stereo not given), 0.47% (inactive); under `O=C1NC(=O)N(CCc2ccc(F)cc2)C(=O)/C1=C/C=C/c1ccccc1`, 13.3% (inactive).
Under `O=C(COc1ccc2ccccc2c1)N1CCN(Cc2ccncc2)CC1` stands -1.1% (inactive); under `Fc1ccc(C2N3CCCN23)cc1` (stereo not given), -5.01% (inactive); under `CCN1C(=O)C(=Cc2c(C)n(CC(=O)NCC3CCCO3)c3ccccc23)C(=O)N(CC)C1=S` (stereo not given), 24.2% (active).
For the compound `O=C1N=c2ccccc2=C/C1=C\c1c(O)[nH]c(=S)[nH]c1=O`, the inhibition was -1.76% (inactive).
As to `CC(C)Nc1nc(Cl)nc(NC(C)C)n1`, the inhibition was -2.15% (inactive).
For the compound `COc1cccc(N2C(=O)NC(=O)/C(=C\c3cn(C)c4ccccc34)C2=O)c1`, the inhibition is -73.3% (inactive).
`O=C1NC(=O)N(Cc2ccco2)C(=O)/C1=C\c1ccc(-c2ccc(F)cc2)o1`: the inhibition was 27.9% (active).
Under `COc1cc2nc(N3CCN(C(=O)[C@@H]4CCCO4)CC3)nc(N)c2cc1OC` stands -1.38% (inactive); under `O=C(C1CC(=O)N(C2CCCC2)C1)N1CCC2(CC1)OCCO2` (stereo not given), -0.68% (inactive); under `CC(C)(C)c1ccc(CN2C(=O)CN=C(c3ccccc3)c3ccccc32)cc1`, 2.92% (inactive).
On to `CN(C)C(=O)Oc1cc(OC(=O)N(C)C)cc(C(O)CNC(C)(C)C)c1` (stereo not given), for which the inhibition is -1.53% (inactive) and -2.15% (inactive).
Under `CCOCCc1c(O)[nH]c(=S)[nH]c1=O` stands -3.07% (inactive); under `COc1ccc(CN2C(=O)NC(=O)/C(=C\c3ccc(OC)c(OC)c3OC)C2=O)cc1`, 10.5% (inactive); under `O=C(O)COc1ccccc1/C=C1\C(=O)NC(=O)N(CCC2=CCCCC2)C1=O`, 7.72% (inactive).
With `O=C(CCCn1c(=O)[nH]c2cc(Cl)ccc2c1=O)N1CCC2(CC1)OCCO2`, the inhibition is 5.94% (inactive).
Under `Cc1cc(/C=C2/C(=O)NC(=O)N(Cc3ccco3)C2=O)c(C)n1-c1ccc(C(=O)O)cc1` stands 22.2% (inactive).
Under `CC(C)n1c(=O)c(C=Nc2ccc(Br)cc2)c(O)n(Cc2ccco2)c1=O` stands 27.9% (active); under `Cn1c(O)c(C=Nc2ccc3c(c2)CCC3)c(=O)n(C)c1=O`, -3.76% (inactive).
Under `O=c1[nH]c(=O)n(-c2ccccc2)c(O)c1C=NC12CN3CN(CN(C3)C1)C2` stands -4.46% (inactive).
For the compound `COc1ccc2c(c1)[C@]13CCCCC1C(C2)N(C)CC3` (stereo not given in full), the inhibition is -1.13% (inactive).
Under `CCC(=NCc1ccco1)c1c(O)n(Cc2ccccc2)c(=O)[nH]c1=O` stands 3.72% (inactive); under `COC(=O)COc1cc(C)cc2oc(=O)c3c(c12)CCCC3`, -2.95% (inactive).
Under `CCOc1ccc(-c2cc(C)[n+](CCN(CC)CC)c(-c3ccc(OCC)cc3)c2)cc1` stands -0.45% (inactive); under `O=C1NC(=O)N(Cc2ccco2)C(=O)/C1=C\c1cccn1CCOc1ccccc1`, 37.9% (active); under `CN(C)CCCN=Cc1c(O)n(Cc2ccco2)c(=O)[nH]c1=O`, 1.6% (inactive).
Take `COc1ccc(N2C(=O)/C(=C/c3ccco3)C(=O)NC2=S)cc1`: the inhibition is 36.7% (active).
Under `Cc1ccc(-n2c(-c3ccc([N+](=O)[O-])cc3)nc3ccccc3c2=O)cc1` stands -3% (inactive); under `O=C(N/N=C/c1c(O)n(Cc2ccccc2)c(=O)[nH]c1=O)c1ccccc1`, 2.3% (inactive).
As for `CC1CCCCN1Cc1cccnc1` (stereo not given), the inhibition is -4.61% (inactive).
For the compound `CC/C(=N\NC(=O)c1ccccc1O)c1c(O)n(Cc2ccccc2)c(=O)[nH]c1=O`, the inhibition was 46.6% (active).
For `Cc1ccc(N2C(=O)NC(=O)C(CCc3ccncc3)(Cc3cccc(Cl)c3Cl)C2=O)cc1` (stereo not given), the inhibition was 3.87% (inactive).
Under `O=C1CC(=O)N(Cc2ccccc2)C(=O)N1CCCCCCN1C(=O)CC(=O)N(Cc2ccccc2)C1=O` stands 71.4% (active); under `O=C(CN1CCCC1=O)NCCc1ccccc1`, -1.43% (inactive).
Under `CCOC(=O)C(O)(c1ccc(N=Cc2ccccc2O)c(C)c1)C(F)(F)F` (stereo not given) stands 9.39% (inactive).
Under `CCC1(C)CC(CCNCc2ccc(N(C)C)cc2)(c2ccc(F)cc2)CCO1` (stereo not given) stands 1.22% (inactive).
As for `COc1ccc(C2N3CC(C)(C)CN23)cc1` (stereo not given), the inhibition was 0.1% (inactive).
Under `COc1cccc(C(=O)N2C[C@H]3C[C@@H](C2)c2cccc(=O)n2C3)c1` stands -1.64% (inactive).

These data come from PubChem BioAssay AID1962 (The Scripps Research Institute Molecular Screening Center, 2009).
